Source: PubChem
Pf Dd2 inh – Plasmodium falciparum Dd2 growth inhibition. P. falciparum Dd2 growth, SYBR Green, 72 h. Potency, µM (top dose mostly 28.9 µM), usual class: inhibitors. 120,000 tested, 4.3% active. AID 1347417; active means well fitted inhibition curve with a large enough effect; further: nearly all actives have a fitted effect of over 65% in size
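Readout: SYBR Green fluorescence, 485 nm excitation, 535 nm emission, after ~16 h lysis at 37C. Before that, Dd2-infected red cells (2.5% hematocrit) grew 72 h with compound, 29 uM top final concentration.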
Each line names hits and unclear results; the compound was inactive in the other large screens. The sample as a whole holds a higher share of hits than the screen did.

CC(C)NC(=O)N[C@H]1CCN2C(=O)c3cc(-c4ccsc4)ccc3NC(=O)[C@@H]2C1	Pf Dd2 inh 13µM
CC(=O)N1CCn2cc(C(=O)N3CCOCC3)nc2C1	none
COc1ccc(-c2cn3c(n2)sc2cc(C(=O)Nc4ccc(C)cc4C)ccc23)cc1	none
CCC1Oc2ccc(NC(=O)Cc3ccccc3)cc2CN(Cc2cccc(OC)c2)C1=O (configuration not stated)	none
CCS(=O)(=O)N1CCC2(CCC2OC)CC1 (configuration not stated)	none
O=C(c1ccc2c(c1)OCCN(c1cccc(OC(F)(F)F)c1)C2)N1CCOCC1	none
COCC1CN(C2CCC2)CC12CCN(C(=O)c1cccs1)CC2 (configuration not stated)	none
CCCCNc1nc2ccccc2c2nc(-c3ccccc3)nn12	Pf Dd2 inh 3.2µM
O[C@]12CCNC[C@H]1CN(Cc1ccc(C(F)(F)F)cc1F)CC2	none
C[C@@H]1C(=O)O[C@H]2[C@H]1CC[C@@]1(C)Cc3sc(NC(=O)COCC(=O)O)nc3[C@@H](C)[C@H]21	none
COc1cccc(CNC(=O)CN2C(=O)NC3(CCS(=O)(=O)CC3)C2=O)c1	none
C=CCNC(=O)CCc1c(C)nn(-c2ccc(F)cc2)c1Oc1ccccc1OC	none
COCc1nc(-c2ccc(OC3CCN(S(=O)(=O)c4ccccc4C)C3)cc2)no1 (configuration not stated)	none
CC1=C[C@@H](CN(C)CCN(C)C)[C@H](C(C)C)C[C@H]1Cc1nnc(-c2ccccc2)o1	Pf Dd2 inh 3.55µM
CCOc1ccccc1CN1CCC2(CCN(C(=O)NC3CCCC3)CC2)Oc2ccccc21	none
CC(=O)NC1(C)CCN(Cc2cnc(-c3ccccc3OCc3ccccc3)s2)CC1	Pf Dd2 inh 11µM
CC(C)C(=O)N1CCC2(CC1)OC(=O)N(Cc1ncccn1)C2(C)c1ccccc1 (configuration not stated)	none
O=C(Nc1nc(-c2ccccc2)ns1)c1ccc(Cl)cc1	none
Cc1ccc(-c2cnc([C@@H]3COCCN3C3CCOCC3)[nH]2)cc1	none
O=C(c1ccccc1)N1CCC(c2nn(-c3ccccc3)c(=O)[nH]2)CC1	none
COc1ccc(CNCCN2CCCC2)cc1	none
c1cncc(-c2nc(CC3CCCNC3)no2)c1 (configuration not stated)	none
Cc1ccc(-n2c(/C=C/c3ccc(Br)s3)nc3ccccc3c2=O)cc1	none
CCOc1ccc(C2c3c(-c4ccccc4O)n[nH]c3C(=O)N2Cc2ccncc2)cc1 (configuration not stated)	Pf Dd2 inh 14.1µM
Cc1ccc(C(=O)N2CCC(c3c[nH]c4ccccc34)(c3c[nH]c4ccccc34)CC2)cc1	Pf Dd2 inh 2µM
O=C1C(N2CCN(S(=O)(=O)Cc3cccc(Cl)c3)CC2)CCN1Cc1cccnc1 (configuration not stated)	none
Cc1cccc(-c2nc3cnccn3c2NCCC(=O)N2CCCCC2)c1	none
OC1(CN2CCN(c3cnccn3)CC2)CNCCOC1 (configuration not stated)	none
COc1ccccc1C(=O)N1CC(Oc2ccc(-c3nc(C)no3)cc2)C1	none
Cc1cc(C)cc(NC(=O)Cn2cc(C(=O)c3ccncc3)c(=O)c3cc(C)c(C)cc32)c1	none
N#Cc1ccc(CN2CC(CNC(=O)Nc3ccccc3)C3(C2)CN(c2ccccc2)C3)cc1 (configuration not stated)	none
CNC(=O)c1ccc(CC2CCN(C(=O)C3CC3)CC2)cc1	none
COc1ccc(F)cc1C(C(=O)O)N1CCCN(c2ncccn2)CC1 (configuration not stated)	none
OC1(CN2CCN(C(c3ccccc3)c3ccccc3)CC2)CNCCOC1 (configuration not stated)	Pf Dd2 inh 6.31µM
COc1ccc(-c2ccc3c(N)c(C(=O)Nc4cc(F)ccc4C)sc3n2)cc1	none
COc1ccc(S(=O)(=O)N2CCC3(CC2)CC(CC(=O)NC2CC2)CCO3)cc1 (configuration not stated)	Pf Dd2 inh 6.3µM
CCN1CCC(N2CCCC(N3CCN(c4ccccc4OC)CC3)C2)CC1 (configuration not stated)	none
CC1=C(C(=O)NC(C)(C)C)C(c2ccc(Cl)cc2)N2C(CC(=O)N3CCCC3)=CSC2=N1 (configuration not stated)	none
Brc1ccc(-c2nc3ccccn3c2Nc2ccc3c(c2)OCCO3)o1	Pf Dd2 inh 13µM
Cc1ccc(C)c(NC(=O)Cn2nc3c(cc2=O)CCCCC3)c1	none
O=C(Cn1cccc1-c1nc(-c2ccccc2)no1)NCc1ccccc1Cl	Pf Dd2 inh 10µM
CCCNC(=O)C1COC2(CCN(C(=O)c3cccc(OC)c3)CC2)N1C(=O)c1cccc(F)c1 (configuration not stated)	none
CN(CCc1noc(C2CC2)n1)c1ncncc1C(=O)O	none
O=C1CCC(=O)N1CC(=O)N1CCCCCC1c1nnc(-c2ccccc2)o1 (configuration not stated)	none
COc1cc2c(cc1OC)C(CNC(=O)C1CC1)N(C(=O)NC(C)C)CC2 (configuration not stated)	none
CCc1noc(-c2cccn3c(CNC(=O)c4ccc(F)cc4)nnc23)n1	none
CN(C)C(=O)CO[C@H]1CCOC[C@H]1NC(=O)c1ccc2n[nH]nc2c1	none
O=C(CCC1CCCC1)N1C[C@@H](CO)[C@H](c2ccncc2)C1	none
Cc1ncoc1C(=O)NCC1Cn2cccc2C(=O)N1CC(C)C (configuration not stated)	none
CCOc1ccc(C(CC(=O)O)NC(=O)c2cnc(N(C)C)nc2C)cc1 (configuration not stated)	none
COc1cc(=O)n2c(c1C(=O)Nc1ccc(Cl)cc1C)CCCC2	none
CCOC(=O)C[C@@H]1C[C@@H](C(C)C)[C@H](CNC(=O)c2cccnc2)C=C1C	none
COc1cccc(-n2c(SCC(=O)c3ccccc3)nc3c([nH]c4ccccc43)c2=O)c1	none
O=C1NCCOCCN(C(=O)c2ccncc2)[C@H]2CCC[C@@H]12	none
CCOC(=O)c1c(NC(=O)c2ccc(C)cc2)sc2c1CCCCC2	none
CCOc1ccc(CC(=O)N2CCC3(CC2)N=C(c2ccccc2)NO3)cc1	none
O=C(NCc1ccc(N2CCCCC2)cc1)c1cnc(-c2ccccc2)nc1-c1ccncc1	none
O=C(C1CC1)N(C1CCOCC1)C1CCN(S(=O)(=O)c2ccc(F)c(Cl)c2)CC1	Pf Dd2 inh 10µM
O=C(NCCc1c[nH]c2ccccc12)c1cnc2c(c1)N([S+](=O)([O-])c1cccnc1)CCC2	none
Cc1ccc(C2=NC3(CCN(C(=O)c4cccc(N(C)C)c4)CC3)ON2)cc1	none
O=C(NCC1CCCN(C(=O)c2cn[nH]c2-n2cnnn2)C1)c1cccs1 (configuration not stated)	none
CN(C)c1cccc(Oc2nnnn2[C@H]2CO[C@H]3[C@@H]2OC[C@@H]3NC(=O)CC(C)(C)CC(=O)O)c1	none
O=C(N[C@H]1CCC[C@H]1O)C1(Oc2ccc(Cl)cc2)CCNCC1	none
CCOc1ccc(CCNC(=O)C2CCCN(c3nnc(C)c4c(C)n(-c5ccccc5)nc34)C2)cc1 (configuration not stated)	Pf Dd2 inh 7.9µM
COC(=O)c1scc(-c2ccc(C)cc2)c1S(=O)(=O)Nc1cccc(Cl)c1C	none
Cc1cc(C)c2nc(N(Cc3cccnc3)C(=O)c3cccs3)sc2c1	Pf Dd2 inh 10µM
